HPGD inh = HPGD (human) dehydrogenase inhibition; P15428; purified HPGD, NADH fluorescence kinetic, PGE2 substrate; Potency, µM, for inactives: at the highest dose activity change, negative = inhibition, most hits filed as inhibitors; hit rate 4.3% among 150,000; AID 894; note: potency is the fitted concentration of half-maximal effect
Target sequence (P15428 whole entry, looked up): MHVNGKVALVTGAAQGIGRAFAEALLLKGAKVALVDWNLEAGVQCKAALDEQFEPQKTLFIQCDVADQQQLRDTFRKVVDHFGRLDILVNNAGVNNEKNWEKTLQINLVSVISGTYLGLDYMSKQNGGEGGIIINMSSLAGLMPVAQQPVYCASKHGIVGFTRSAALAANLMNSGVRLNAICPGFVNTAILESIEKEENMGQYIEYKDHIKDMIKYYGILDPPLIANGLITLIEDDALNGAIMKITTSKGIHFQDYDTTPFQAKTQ
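20 nM HPGD preincubated 15 min at room temperature with compound in 50 mM Tris-HCl pH 8, 0.01% Tween 20. Started with 1 mM NAD+ and 30 uM prostaglandin E2; NADH fluorescence (360/450 nm) read 5 times over 30-s intervals, last minus first.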
ALDH1A1 inh = ALDH1A1 (human) enzyme inhibition; P00352; Purified ALDH1A1, NADH fluorescence, propionaldehyde substrate; Potency, µM (doses to about 75.3 µM), for inactives: at the highest dose activity, negative = inhibition, actives largely listed as inhibitors; hit rate 7.3% among 220,000; AID 1030;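 note: potency is the fitted concentration of half-maximal effect; plate controls were no enzyme wells and a reference inhibitor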
PNC assembly inh = blocks assembly of the perinucleolar compartment; activity change (PNC), negative = inhibition, % at 10 µM; PC3M PTB-GFP, PNC prevalence imaging, 16 h; active compounds read low; hit rate 3.1% among 140,000;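 active = readout at or below -70, meaning at least 70% loss of cells showing the perinucleolar compartment, a nuclear body marking cancer cells; inconclusive = readout between -30 and a set limit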;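 note: plate controls were DMSO wells for no effect and camptothecin positive control wells for full effect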
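Read-out is percentage of cells bearing a perinucleolar compartment, from automated 20x imaging of fixed, Hoechst-stained PC3M PTB-GFP cells. Cells were seeded 4 h, then exposed 16 h to compound (23 nl of library stock) in duplicate plates.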
Luc counter = counter-screen: inhibitors of Kinase-Glo firefly luciferase. Q27757. Kinase-Glo luciferase, ATP luminescence, 8 min. Potency, µM (top dose mostly 38.3 µM), without a hit: at the highest dose activity change, negative = inhibition, hits mostly inhibitors. hit rate 0.28% among 200,000. AID 1379; active = well fitted inhibition curve with a large enough effect; inconclusive = small, poorly fitted or top-dose-only effect; note: potency is the fitted concentration of half-maximal effect; nearly all actives have a fitted effect of over 60% in size
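Recombinant Kinase-Glo luciferase, 10 uM ATP (linear range), luciferin; imidazole pH 7.2 / KCl / MgCl2 / Tween / BSA buffer; 8 min RT; luminescence.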
LMNA splice mod = LMNA splicing modulation; HeLa LMNA splicing GFP/RFP minigene ratio, 48 h; Potency, µM (doses to about 46.1 µM), for inactives: at the highest dose ratio change, negative = inhibition, most hits filed as inhibitors; hit rate 0.01% among 200,000; active = well fitted inhibition curve with a large enough effect in the signal ratio, with a control signal flat, not every such curve was filed as active; inconclusive = small, poorly fitted or top-dose-only effect, or effect the other way, or a change in a side signal; the % refers to the signal ratio; note: potency is the fitted concentration of half-maximal effect
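Read-out is the ratio of GFP to DsRed2 object intensity, acquired by 488 nm laser-scanning cytometry on HeLa lamin A-EGFP minigene reporter cells. Compound incubation 48 hrs at 37 °C in Opti-MEM with 2% FBS; DMSO 0.5% final.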
* hit, by the source's call; ! = not confirmed by another sample; [ ] = dose if it differs, or a comment. Hits are enriched below; roughly 10% of the tested compounds scored in any of these assays. Unless noted, calls come from the whole dose curve; as a rule, active = well fitted inhibition curve with a large enough effect (not every such curve was filed as active); inconclusive = small, poorly fitted or top-dose-only effect, or another doubt; inactive = no such curve, though single readings can be large or run the other way. Unless noted, % is set by controls: 0 for no effect and ±100 for the full control effect.

`Cc1ccc(C(=O)c2c[nH]c(C(=O)NCc3cccnc3)c2)cc1` gave HPGD inh 25.1µM*, ALDH1A1 inh inconclusive, PNC assembly inh 14.4, Luc counter 1.0% and LMNA splice mod inconclusive.
For COc1ccc(-n2sc3c(c2=S)-c2cc(OC)ccc2NC3(C)C)cc1 the results were HPGD inh -29.2%, ALDH1A1 inh 31.6µM*, PNC assembly inh -16.4, Luc counter 1.3% and LMNA splice mod inconclusive.
Screening CCOC(=O)N1CCN(C(=O)CSCc2ccccc2)CC1 returned HPGD inh -7.0%, ALDH1A1 inh -13.6%, PNC assembly inh -2.1, Luc counter -1.5% and LMNA splice mod -6.3%.
`CC(=O)Nc1c(C(=O)N2CCOCC2)cnn1-c1ccc(C)c(C)c1` gave HPGD inh -4.5%, ALDH1A1 inh 8.4%, PNC assembly inh 15.0, Luc counter -3.9% and LMNA splice mod 0.6%.
For COc1ccc([N+](=O)[O-])cc1NC(=O)Cc1ccccc1Cl the results were HPGD inh -8.8%, ALDH1A1 inh -7.8%, PNC assembly inh inconclusive, Luc counter 1.7% and LMNA splice mod 4.1%.
CCOC(=O)Cn1c(N2CCCCCC2)nc2c1c(=O)[nH]c(=O)n2C was read as HPGD inh -14.4%, ALDH1A1 inh inconclusive, PNC assembly inh -19.3, Luc counter 0.0% and LMNA splice mod -6.2%.
For CCOC(=O)CSc1ccc(-c2nc3cc(C)c(C)cc3[nH]2)cn1 the results were HPGD inh inconclusive, ALDH1A1 inh inconclusive, PNC assembly inh 8.5, Luc counter -13.5% and LMNA splice mod 12.8%.
Screening Cc1ccc2nc(SCc3nnc(-c4ccccc4)o3)[nH]c2c1 returned HPGD inh inconclusive, ALDH1A1 inh -15.7%, PNC assembly inh 67.4, Luc counter -2.5% and LMNA splice mod 2.5%.
For CC1(C)C(=O)C(c2ccccc2)=C2CN3C(=O)N(CCc4ccccc4)C(=O)C3(Cc3ccccc3)C=C21 (stereo not drawn) the results were HPGD inh -16.6%, ALDH1A1 inh -29.3% and Luc counter -3.4%.
`CCOC(=O)Cn1c(=NC(=O)c2cc(-c3cccs3)nc3ccccc23)sc2cc(S(N)(=O)=O)ccc21` gave HPGD inh inconclusive, ALDH1A1 inh inconclusive, PNC assembly inh -10.3, Luc counter -2.9% and LMNA splice mod 0.1%.
For O=Cc1ccc(-c2ccccc2C(=O)O)o1 the results were ALDH1A1 inh -10.5%, Luc counter -0.6% and LMNA splice mod inconclusive.
For COc1cccc(/C=N/Nc2ccc(S(=O)(=O)O)cc2)c1O the results were HPGD inh 31.6µM*, ALDH1A1 inh 10µM*, PNC assembly inh -11.1, Luc counter inconclusive and LMNA splice mod 3.0%.
Screening CC[C@H](C)C(=O)O[C@H]1C[C@H](O)C=C2C=C[C@H](C)[C@H](CC[C@@H](O)C[C@@H](O)CC(=O)O)[C@H]21 returned HPGD inh -3.8%, ALDH1A1 inh 7.2% and Luc counter -0.3%.
`CC1CCN(S(=O)(=O)c2ccc3c(c2)N(CC(=O)NCCCN2CCCCC2)C(=O)CS3)CC1` gave LMNA splice mod 5.5%[46 µM].
Cc1cc(NCc2ccco2)n2ncnc2n1 was read as HPGD inh 2.4%, ALDH1A1 inh 3.5%, PNC assembly inh -119.3*, Luc counter 0.7% and LMNA splice mod -4.5%.
Screening COc1ccc(Oc2ccc(/C=C/C(=O)c3ccc(O)cc3)cc2[N+](=O)[O-])cc1 returned HPGD inh -22.7%, ALDH1A1 inh inconclusive, PNC assembly inh -113.4*, Luc counter 2.4% and LMNA splice mod inconclusive.
Cc1ccc(S(=O)(=O)CCSC(=N)N)cc1 was read as ALDH1A1 inh 0.112µM*, Luc counter -1.3% and LMNA splice mod inconclusive.
`CCCCNC(=O)CSc1cc(=O)n(C)c2ccccc12` gave HPGD inh 14.1µM*, ALDH1A1 inh -9.1%, PNC assembly inh 11.5, Luc counter -0.1% and LMNA splice mod 8.8%.
Screening O=C(c1ccco1)N1CCN(c2ncccn2)CC1 returned HPGD inh -12.1%, ALDH1A1 inh inconclusive, PNC assembly inh -21.2, Luc counter -3.8% and LMNA splice mod -0.9%.
Screening O=C(O)c1ccc(N2Cc3ccccc3C2)cc1O returned HPGD inh 15.8µM*, ALDH1A1 inh 28.2µM*, PNC assembly inh 1.4, Luc counter inconclusive and LMNA splice mod 4.0%.
CC1CC(=O)c2cnc(NCC3CCCO3)nc2C1 (stereo not drawn) was read as HPGD inh -28.4%, ALDH1A1 inh inconclusive, PNC assembly inh -8.4, Luc counter 3.9% and LMNA splice mod -4.7%.
Screening CC1=NN(c2ccc(C)c(C)c2)C(=O)/C1=C\C=C\c1ccc([N+](=O)[O-])o1 returned ALDH1A1 inh 8.91µM* and Luc counter -7.7%.
For Cc1ccc(Cl)cc1N1CCN(C(=O)c2cc(S(=O)(=O)N3CCC(C)CC3)cn2C)CC1 the results were LMNA splice mod -2.7%[46 µM].
C=CCSc1n[nH]c(-c2ccc(OCCCC)cc2)n1 was read as HPGD inh 15.8µM*, ALDH1A1 inh 0.0%, PNC assembly inh 21.5, Luc counter 0.6% and LMNA splice mod inconclusive.
`COc1cc(C[C@H]2C(=O)OC[C@@H]2Cc2ccc(OC)c(OC)c2)ccc1O` gave HPGD inh -5.2%, ALDH1A1 inh 7.2% and Luc counter 0.8%.
For O=[N+]([O-])c1ccc(Sc2ccc(Cl)c(Cl)c2)nc1 the results were HPGD inh -10.1%, ALDH1A1 inh 5.1%, PNC assembly inh -14.6, Luc counter -0.5% and LMNA splice mod inconclusive.
Screening O=C(Nc1ccccc1-c1ccccc1)c1cccc([N+](=O)[O-])c1 returned HPGD inh -5.0%, ALDH1A1 inh 7.94µM*, PNC assembly inh 91.3, Luc counter 0.3% and LMNA splice mod 25.8%.
`Cc1ccc(C(=O)CSc2nnc(CNc3ccc(C)cc3C)n2Cc2ccco2)cc1` gave HPGD inh -16.0%, ALDH1A1 inh 22.4µM*, PNC assembly inh -14.5, Luc counter 0.9% and LMNA splice mod -7.6%.
CC(C)c1nnc(NC(=O)C2c3ccccc3Oc3ccccc32)s1 was read as HPGD inh -7.0%, ALDH1A1 inh inconclusive, PNC assembly inh -20.5, Luc counter 5.0% and LMNA splice mod -28.9%.
`CC(=O)c1ccc(NC(=O)CSc2nnc(NC(=O)CN3CCOCC3)s2)cc1` gave HPGD inh -3.4%, ALDH1A1 inh -0.5%, PNC assembly inh 3.5, Luc counter -3.8% and LMNA splice mod -0.2%.
Screening CN(C)c1ccc(N2C(=O)CC(Sc3ccccc3C(=O)O)C2=O)cc1 (stereo not drawn) returned HPGD inh -10.4%, ALDH1A1 inh 1.26µM*, PNC assembly inh 14.6, Luc counter 2.3% and LMNA splice mod -15.2%.
For O=c1[nH]c2ccc(Cl)cc2c(-c2ccccc2)c1SC(=S)N1CCCCC1 the results were HPGD inh inconclusive, ALDH1A1 inh 25.1µM*, PNC assembly inh 45.6, Luc counter -0.8% and LMNA splice mod 6.5%.
Screening Cc1ccnc(NS(=O)(=O)c2ccc(N=[N+]=[N-])cc2)n1 returned HPGD inh -3.8%, ALDH1A1 inh -4.0%[13.5 µM] and Luc counter -3.0%[7.66 µM].
`COC(=O)c1ccc2nc(NC(=O)C(C)(C)C)sc2c1` gave ALDH1A1 inh -3.4%, Luc counter -2.1% and LMNA splice mod 16.1%[9.22 µM].
CCOc1ccc(NC(=S)NNC(=S)Nc2cccc(C(F)(F)F)c2)cc1 was read as ALDH1A1 inh 1.26µM*.
COc1cc(-c2[o+]c3cc(O)cc(O)c3cc2O)cc(O)c1O was read as HPGD inh -10.6%, ALDH1A1 inh 6.5%[13.5 µM] and Luc counter -1.5%[7.66 µM].
Cc1ccc(S(=O)(=O)Cc2ccc(C(=O)N3CCc4ccccc4C3)o2)cc1 was read as HPGD inh -16.4%, ALDH1A1 inh 1.3%, PNC assembly inh 34.8, Luc counter -1.6% and LMNA splice mod 0.6%.

Source: PubChem
